# PubChem BioAssay AID1035 (National Center for Advancing Translational Sciences (NCATS), 2008)
# Unmarked numbers belong to inactive results. How the calls were made is not given here.
# Experiment: HDAC Secondary Assay for qHTS Assay for Epigenetic Modulators
# Details: HeLa nuclear extract HDAC activity, fluorogenic substrate, 20 min; at 48 µM; hits give low values
# Text: NIH Molecular Libraries Screening Centers Network [MLSCN] NIH Chemical Genomics Center [NCGC] MLSCN Grant: 1 X01 MH079860-01 Assay Provider: Elisabeth D. Martinez, University of Texas SW Medical Center NCGC Assay Overview: This secondary assay characterizes selected actives identified in the qHTS of the Locus Derepression (LDR) assay (PubChem AID 597). The LDR assay detects the derepression of a GFP reporter that is stably integrated in a region of the genome of murine c127i mammary cells that is presumably silenced. Compounds that cause derepression of the locus to express GFP are identified by enumerating GFP positive cells using a laser-scanning microplate cytometer. […]
# NCGC Assay Protocol Summary HeLa nuclear extracts and acetylated profluorescent substrate were incubated with vehicle, 0.5 uM TSA, or 48 uM indicated LDR compound for 20 min at ambient temperature and fluorescence was measured. Background-subtracted activity was expressed as a percent of uninhibited extract. […] For further details, see R.L. Johnson, W. Huang, A. Jadhav, C.P. Austin, J. Inglese, E.D. Martinez, A Quantitative High-Throughput Screen Identifies Potential Epigenetic Modulators of Gene Expression, Analytical Biochemistry (2007), doi: 10.1016/j.ab.2007.12.028
structure (smiles),measurement,value
CN1CSC(=S)N(C)C1,remaining HDAC activity,102%
